# Laboratory results from PMC10726135, “HNF4α isoforms regulate the circadian balance between carbohydrate and lipid metabolism in the liver”.
# In all, about 18,000 sequences were measured (“log2 normalized intensity”: median about 0.36, highest 2% from about 7.3 on). Many of the other results were omitted from the sample, so the highest values are more common in it than they were.
# Biological target: T1, HNF4alpha8 (COS-7 nuclear extract) (Homo sapiens, UniProt P41235-5 1-452)
# T1 sequence: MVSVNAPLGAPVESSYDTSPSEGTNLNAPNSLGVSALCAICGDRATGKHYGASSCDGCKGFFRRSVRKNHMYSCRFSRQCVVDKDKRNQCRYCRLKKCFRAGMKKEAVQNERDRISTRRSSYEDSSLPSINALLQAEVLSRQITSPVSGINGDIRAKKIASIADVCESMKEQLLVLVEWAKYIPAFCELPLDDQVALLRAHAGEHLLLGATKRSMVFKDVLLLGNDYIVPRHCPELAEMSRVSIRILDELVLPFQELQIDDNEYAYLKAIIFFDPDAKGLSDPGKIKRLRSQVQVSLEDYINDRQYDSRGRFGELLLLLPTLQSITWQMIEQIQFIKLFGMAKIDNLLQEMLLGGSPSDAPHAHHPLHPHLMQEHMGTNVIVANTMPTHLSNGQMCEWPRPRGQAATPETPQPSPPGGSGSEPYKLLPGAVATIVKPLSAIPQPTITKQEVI
# Assay: protein-binding microarray; COS-7 nuclear extract on double-stranded Agilent 4x180k PBM; binding buffer, salt, pH and temperature not given in the material; high values mean tight binding
# Conditions: chain copies: 2; label: 3' end of strand 1 on the slide; dsDNA, one strand shown
# Outline: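 Nuclear extracts of COS-7 cells transiently transfected with a human HNF4α isoform were applied to a custom Agilent SurePrint G3 4x180k array bearing ~44,000 double-stranded ~60-nt test sequences, each in quadruplicate. The bound protein was imaged on an Agilent G2565CA scanner at 2-µm resolution. Binding signal is the normalized, background-corrected gProcessedSignal from Agilent software.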
row,Sequence,binding signal [log2 normalized intensity]
1,GAACTGAAAGAGACCTTTGACATCACCTAAGCCTAGGGAGATTAGAGTATCGGTCGA,2.77
2,GAGCAAAGGGCATGGAGGATTTAGATAACAGCCTAGGGAGATTAGAGTATCGGTCGA,0.728
3,CACCCAGAACTTTGACCGTTTGATTATTTGGCCTAGGGAGATTAGAGTATCGGTCGA,2.96
4,TGCCCTTGACTTTTTGTGGGGGCAGATGTTGCCTAGGGAGATTAGAGTATCGGTCGA,2.31
5,TCACACAAATGGATCTTTCTTCAAAAAGAGGCCTAGGGAGATTAGAGTATCGGTCGA,-0.0678
6,CTTATAAATCTTCAACTGGAGGATAAAGTTGCCTAGGGAGATTAGAGTATCGGTCGA,1.09
7,GATCAAGAGGAAGATCTTTTTGATGACTTTGCCTAGGGAGATTAGAGTATCGGTCGA,0.895
8,AATTGACCTTTGATCACTCATGGGCAAGATGCCTAGGGAGATTAGAGTATCGGTCGA,6.41
9,TGACCTTTGCCTCATTCTTATTGCCTCATGGCCTAGGGAGATTAGAGTATCGGTCGA,4.2
10,TTGGCTCTTATGTCCCTCCTGACCTTTGGAGCCTAGGGAGATTAGAGTATCGGTCGA,9.16
11,AGGGGCTATTTCTGACCTTTGCACCAGAGAGCCTAGGGAGATTAGAGTATCGGTCGA,7.69
12,GGGGAGGGCAGGGTCAGAACCTGCCCATGAGCCTAGGGAGATTAGAGTATCGGTCGA,0.0112
13,TGAGCACATTCTTCAATATCAGTGGCACTCGCCTAGGGAGATTAGAGTATCGGTCGA,0.295
14,CTCCAAACATCTTTGGTATGGACTGATATTGCCTAGGGAGATTAGAGTATCGGTCGA,1.85
15,AAATACCCTCTTTAGGGTAGCCTGGGTTAAGCCTAGGGAGATTAGAGTATCGGTCGA,0.844
16,ATCACATTCTAATCCTCTGGTCTTTGCCCCGCCTAGGGAGATTAGAGTATCGGTCGA,5
17,ATACCCATTCACATGACCTTTGTCCGTTCCGCCTAGGGAGATTAGAGTATCGGTCGA,7.49
18,GGATCCTTGGAGGACCTTGGGTTCATTTTAGCCTAGGGAGATTAGAGTATCGGTCGA,2.86
19,TGCCCTCACAGGTTCCAGCATGGACTTCACGCCTAGGGAGATTAGAGTATCGGTCGA,3.32
20,TATTTAGACTCAGCATGTCTTCTGACCTTTGCCTAGGGAGATTAGAGTATCGGTCGA,7.33
21,TACTTTGCTTCCAAGTTATGCAGACCTTTGGCCTAGGGAGATTAGAGTATCGGTCGA,2.66
22,TTCTCTGTGACCTTTGGAAGGTGGGGGAGGGCCTAGGGAGATTAGAGTATCGGTCGA,4.92
23,TTAGCTATTTGACCTTCGGCCTCAATTATAGCCTAGGGAGATTAGAGTATCGGTCGA,7.29
24,CGGGTATGTGGGGCGTGTGTTAGACTTTGGGCCTAGGGAGATTAGAGTATCGGTCGA,4.91

row,Sequence,binding signal [log2 normalized intensity]
1,TCTTCCTAGGCAATCCCATGACCTTTGTACGCCTAGGGAGATTAGAGTATCGGTCGA,9.08
2,GACATGCAGTATGGGGACTTTGGACTCCTGGCCTAGGGAGATTAGAGTATCGGTCGA,8.41
3,AGTATTACCATGTCCTGTGATTAAGGTCAAGCCTAGGGAGATTAGAGTATCGGTCGA,2.96
4,TCTGCTGTACATATTTGCCAAGTGATAAGGGCCTAGGGAGATTAGAGTATCGGTCGA,1.01
5,GGGATGGACTTTGGCCCTCAGCCCAATGTGGCCTAGGGAGATTAGAGTATCGGTCGA,7.1
6,CTTCACCTCCCCTAGACTTACTATTATGCCGCCTAGGGAGATTAGAGTATCGGTCGA,1.86
7,TTCCCTGAGTTTCCATTAACTGAACCTAGAGCCTAGGGAGATTAGAGTATCGGTCGA,1.69
8,TTGATTTAACATTTGTGATCTGGCACAAATGCCTAGGGAGATTAGAGTATCGGTCGA,0.366
9,ACAGTAGACTTTTTTTTTCTTAATTGCCCTGCCTAGGGAGATTAGAGTATCGGTCGA,3.18
10,TTGGAGAATGCCTTTTGTGTAGGAGTACACGCCTAGGGAGATTAGAGTATCGGTCGA,1.46
11,CTCTGGCCAGAGAGATGTCAGCCCAAGATAGCCTAGGGAGATTAGAGTATCGGTCGA,3.25
12,ATGTCTCCAGAAACCAACCTTTGATCATTCGCCTAGGGAGATTAGAGTATCGGTCGA,5.75
13,TGACCTTTGTCCTGGCACAACTGGATGGTGGCCTAGGGAGATTAGAGTATCGGTCGA,5.2
14,GAGATAAGTCACCTTATCAAGTCCGAACTCGCCTAGGGAGATTAGAGTATCGGTCGA,1.35
15,AAAGGCTGTCACACTTGCCCTTTGCCCTCAGCCTAGGGAGATTAGAGTATCGGTCGA,8.84
16,CTCTGTATTGTAAAAGAAAGTGAGCAGGCAGCCTAGGGAGATTAGAGTATCGGTCGA,-0.689
17,CCTCTCAGGAATGTGGATGCTAAAAGTGAAGCCTAGGGAGATTAGAGTATCGGTCGA,-0.262
18,AAATGCTGATAATGATATGGACAATGAAATGCCTAGGGAGATTAGAGTATCGGTCGA,0.122
19,ACTTTGGACTTGGGACTTTCGAGTTAATGCGCCTAGGGAGATTAGAGTATCGGTCGA,4.67
20,TGCCATGATAAGCAGTGTGGACTTTTTCCTGCCTAGGGAGATTAGAGTATCGGTCGA,3.69
21,AAGGGTCAATGTGATCAGGTGTGGGCATTAGCCTAGGGAGATTAGAGTATCGGTCGA,1.3
22,TTCCTCCCTTGGAATGTGACCTTAGACCCCGCCTAGGGAGATTAGAGTATCGGTCGA,8.83
23,AGTTATATCTTACCTCCTTCTCCCCCATGCGCCTAGGGAGATTAGAGTATCGGTCGA,4.73
24,GGTTGCACTCTGGTGCCCTCTGAGTGTTTGGCCTAGGGAGATTAGAGTATCGGTCGA,2.54
